Test results taken from PubChem BioAssay (Tox21).
“And” between values parts separate entries of the source, which are not always exact repeats. Equal values may be shown once. Results filed as inconclusive are left out. Where a call stands in place of a potency, no number is given. The source holds several records for some structures; these can differ, active in one and inactive in another. The source made the active and inactive calls. The call rests on the fitted dose curve; in most records, active means well fitted cell-killing curve with a large enough effect in the repeat runs; inconclusive means weak or mixed curves, or effect the other way; inactive means no such curve, though single readings can be large or run the other way.

assay: qHTS assay to identify small molecule agonists of the vitamin D receptor (VDR) signaling pathway - cell viability counter screen (AID 743224); details: VDR-bla HEK293T viability, CellTiter-Glo luminescence, 16 h; series mostly up to 62.6 µM
Procedure, shortened: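 CellTiter-Glo viability readout on VDR-bla cells, measured after 16 h of compound treatment at 37C in the same wells.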
Further: nearly all actives have a fitted effect of over 50% in size.
Potency means the concentration at half of the fitted maximal effect.

Structure (SMILES) | Potency
CCCCOCCOC(C)=O | inactive
CCOP(=S)(OCC)OP(=S)(OCC)OCC | inactive
Cc1cccc(N=Nc2ccc(N(C)C)cc2)c1 | inactive
COc1ccc(C=O)cc1OC | inactive
CC(C)(C#N)N=NC(C)(C)C#N | inactive
CC1CC(=O)O1 (stereo not drawn) | inactive
CS(=O)(=O)NC(=O)c1cc(Oc2ccc(C(F)(F)F)cc2Cl)ccc1[N+](=O)[O-] | inactive
CC(C)(c1ccc(OCC2CO2)cc1)c1ccc(OCC2CO2)cc1 (stereo not drawn) | inactive
[CH3][Sn]([Cl])([Cl])[Cl] | inactive
CCOP(=O)(OCC)OCC | inactive
COP(=S)(OC)SCn1nnc2ccccc2c1=O | inactive
CC1=C(C(=O)Nc2ccccc2)SCCO1 | inactive
CC[n+]1c(-c2ccccc2)c2cc(N)ccc2c2ccc(N)cc21 | 21.8 µM (active)
O=C(O)CF | inactive
CSc1nc(NC(C)C)nc(NC(C)C)n1 | inactive
CCCCSP(=O)(SCCCC)SCCCC | inactive
c1ccc2c(c1)Nc1ccccc1S2 | inactive
CC(C)=CC1C(C(=O)OCc2cccc(Oc3ccccc3)c2)C1(C)C (stereo not drawn) | inactive

Structure (SMILES) | Potency
Cc1cc(Cl)ccc1N=CN(C)C | inactive
CCCCOC(=O)COC(=O)c1ccccc1C(=O)OCCCC | inactive
COC(=O)Nc1nc2ccccc2[nH]1 | inactive
Clc1ccc(C(Cl)(Cl)Cl)cc1 | inactive
O=NN1CCOCC1 | inactive
CC1(C)C(C(=O)OC(C#N)c2cccc(Oc3ccccc3)c2)C1(C)C (stereo not drawn) | inactive
C=CC(Cl)CCl (stereo not drawn) | inactive
CCC/C=N/O | inactive
Clc1cccc(C(Cl)(Cl)Cl)n1 | inactive
CC(C)Nc1nc(Cl)nc(NC(C)C)n1 | inactive
Nc1ccc2ccccc2c1 | inactive
O=C(O)c1nn(Cc2ccc(Cl)cc2Cl)c2ccccc12 | inactive
Nc1ncn[nH]1 | inactive
CNC(=S)S | inactive
O=[N+]([O-])c1ccc(Nc2ccccc2)cc1 | inactive
Brc1ccc(Br)cc1 | inactive
C=C(C)C#N | inactive
O=C1CCCO1 | inactive

assay: qHTS assay to identify small molecule antagonists of the vitamin D receptor (VDR) signaling pathway - cell viability counter screen (AID 743225); details: VDR-bla HEK293T viability, CellTiter-Glo luminescence, 16 h; series mostly up to 61 µM
Procedure, shortened: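 Read-out: CellTiter-Glo luminescence measured 30 min after reagent addition at room temperature. Cells were VDR-bla HEK 293T exposed 16 h at 37C, 5% CO2, to compound with 3 nM final calcitriol agonist.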

Structure (SMILES) | Potency
CCCCOCCOC(C)=O | inactive
CCOP(=S)(OCC)OP(=S)(OCC)OCC | inactive
Cc1cccc(N=Nc2ccc(N(C)C)cc2)c1 | inactive
COc1ccc(C=O)cc1OC | inactive
CC(C)(C#N)N=NC(C)(C)C#N | inactive
CC1CC(=O)O1 (stereo not drawn) | inactive
CS(=O)(=O)NC(=O)c1cc(Oc2ccc(C(F)(F)F)cc2Cl)ccc1[N+](=O)[O-] | inactive
CC(C)(c1ccc(OCC2CO2)cc1)c1ccc(OCC2CO2)cc1 (stereo not drawn) | inactive
[CH3][Sn]([Cl])([Cl])[Cl] | inactive
CCOP(=O)(OCC)OCC | inactive
COP(=S)(OC)SCn1nnc2ccccc2c1=O | inactive
CC1=C(C(=O)Nc2ccccc2)SCCO1 | inactive
CC[n+]1c(-c2ccccc2)c2cc(N)ccc2c2ccc(N)cc21 | inactive
O=C(O)CF | inactive
CSc1nc(NC(C)C)nc(NC(C)C)n1 | inactive
CCCCSP(=O)(SCCCC)SCCCC | inactive
c1ccc2c(c1)Nc1ccccc1S2 | inactive
CC(C)=CC1C(C(=O)OCc2cccc(Oc3ccccc3)c2)C1(C)C (stereo not drawn) | inactive
Cc1cc(Cl)ccc1N=CN(C)C | inactive

Structure (SMILES) | Potency
CCCCOC(=O)COC(=O)c1ccccc1C(=O)OCCCC | inactive
COC(=O)Nc1nc2ccccc2[nH]1 | inactive
Clc1ccc(C(Cl)(Cl)Cl)cc1 | inactive
O=NN1CCOCC1 | inactive
CC1(C)C(C(=O)OC(C#N)c2cccc(Oc3ccccc3)c2)C1(C)C (stereo not drawn) | inactive
C=CC(Cl)CCl (stereo not drawn) | inactive
CCC/C=N/O | inactive
Clc1cccc(C(Cl)(Cl)Cl)n1 | inactive
CCCCCCCCCc1ccc(O)cc1 | inactive
CC(C)Nc1nc(Cl)nc(NC(C)C)n1 | inactive
Nc1ccc2ccccc2c1 | inactive
O=C(O)c1nn(Cc2ccc(Cl)cc2Cl)c2ccccc12 | inactive
Nc1ncn[nH]1 | inactive
CNC(=S)S | inactive
O=[N+]([O-])c1ccc(Nc2ccccc2)cc1 | inactive and 49 µM (active)
Brc1ccc(Br)cc1 | inactive
C=C(C)C#N | inactive
O=C1CCCO1 | inactive
